# Assay results: the supplement of paper PMC7411054
# Where a name gives a salt, the structure may show the parent alone.
# What was measured:
# Details in all cases: treatment time: 24 h
# A549-CANX-COX4 = assay: phenotypically active (imaging signature differs from DMSO and reproducible) at any of 0.3-9 uM (binary (1 = active, 0 = inactive)); higher = active
# In short: (§1)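 The reporter lines, fifteen in total and built by gene editing in A549, HepG2 and WPMY1 cells, used BFP for segmentation alongside GFP and RFP/FusionRed markers. Each was treated at 0.3, 1, 3 or 9 µM for 24 h in four wells and then imaged live, with live-cell features normalised to solvent control wells. Deviation meant ≥3 of 4 wells beyond the 95th percentile of control Euclidean distances; reproducibility meant a median replicate Pearson correlation above the 95th percentile of non-replicates. Only conditions meeting both were scored as phenotypically active.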
# A549-TP53BP1-CLTA = assay: as above
# In short: as §1
# HepG2-ACTB-RAB5A = assay: as above
# In short: as §1
# HepG2-CANX-COX4 = assay: as above
# In short: as §1
# HepG2-GM130-SQSTM1 = assay: as above
# In short: as §1
# HepG2-TP53BP1-CLTA = assay: as above
# In short: as §1
# HepG2-TUBA1B-RELA = assay: as above
# In short: as §1
# WPMY1-ACTB-RAB5A [1] = assay: as above
# In short: as §1
# WPMY1-CANX-COX4 [2] = assay: as above
# In short: as §1
# WPMY1-GM130-SQSTM1 [3] = assay: as above
# In short: as §1
# WPMY1-TP53BP1-CLTA = assay: as above
# In short: as §1
# WPMY1-TUBA1B-RELA [4] = assay: as above
# In short: as §1
# A549-ACTB-RAB5A = assay: as above
# In short: as §1
# A549-GM130-SQSTM1 = assay: as above
# In short: as §1
# A549-TUBA1B-RELA = assay: as above
# In short: as §1
# WPMY1-CANX-COX4 [5] = assay: lowest phenotypically active concentration; higher = less potent
# In short: as §1
# WPMY1-TUBA1B-RELA [6] = assay: as above
# In short: as §1
# WPMY1-GM130-SQSTM1 [7] = assay: as above
# In short: as §1
# WPMY1-ACTB-RAB5A [8] = assay: as above
# In short: as §1
Compound,phenotypically active (A549-CANX-COX4),phenotypically active (A549-TP53BP1-CLTA),phenotypically active (HepG2-ACTB-RAB5A),phenotypically active (HepG2-CANX-COX4),phenotypically active (HepG2-GM130-SQSTM1),phenotypically active (HepG2-TP53BP1-CLTA),phenotypically active (HepG2-TUBA1B-RELA),phenotypically active (WPMY1-ACTB-RAB5A [1]),phenotypically active (WPMY1-CANX-COX4 [2]),phenotypically active (WPMY1-GM130-SQSTM1 [3]),phenotypically active (WPMY1-TP53BP1-CLTA),phenotypically active (WPMY1-TUBA1B-RELA [4]),phenotypically active (A549-ACTB-RAB5A),phenotypically active (A549-GM130-SQSTM1),phenotypically active (A549-TUBA1B-RELA),lowest phenotypically active concentration (WPMY1-CANX-COX4 [5]),lowest phenotypically active concentration (WPMY1-TUBA1B-RELA [6]),lowest phenotypically active concentration (WPMY1-GM130-SQSTM1 [7]),lowest phenotypically active concentration (WPMY1-ACTB-RAB5A [8])
OCc1ccccc1O[C@@H]1O[C@H](CO)[C@@H](O)[C@H](O)[C@H]1O [Salicin],0 (inactive),0 (inactive),0 (inactive),0 (inactive),0 (inactive),0 (inactive),0 (inactive),0 (inactive),0 (inactive),0 (inactive),0 (inactive),0 (inactive),,,,,,,
CS(=O)(=O)c1ccc(-c2nnc(/C=C/c3nnc(-c4ccc(C#N)cc4)o3)n2-c2ccccc2Cl)nc1,0 (inactive),0 (inactive),0 (inactive),0 (inactive),0 (inactive),0 (inactive),0 (inactive),0 (inactive),0 (inactive),0 (inactive),1 (active),0 (inactive),0 (inactive),0 (inactive),0 (inactive),,,,
C=C[C@H]1CN2CC[C@H]1C[C@@H]2[C@@H](O)c1ccnc2ccc(OC)cc12 [Quinidine hydrochloride monohydrate],0 (inactive),,0 (inactive),0 (inactive),0 (inactive),,0 (inactive),0 (inactive),0 (inactive),0 (inactive),,0 (inactive),0 (inactive),0 (inactive),0 (inactive),,,,
COc1ccc(CCN(C)CCCC(C#N)(c2ccc(OC)c(OC)c2)C(C)C)cc1OC (stereo unspecified) [verapamil],0 (inactive),,0 (inactive),0 (inactive),0 (inactive),,0 (inactive),0 (inactive),0 (inactive),0 (inactive),,0 (inactive),1 (active),1 (active),1 (active),,,,
O=S(c1ccccc1)c1ccc2nnnn2n1 (stereo unspecified),0 (inactive),,0 (inactive),0 (inactive),0 (inactive),,0 (inactive),0 (inactive),1 (active),0 (inactive),,1 (active),1 (active),0 (inactive),0 (inactive),9 µM,9 µM,,
Cc1cccc(CCN2CCC(C(=O)c3ccc(NS(C)(=O)=O)cc3)CC2)n1,0 (inactive),0 (inactive),0 (inactive),0 (inactive),0 (inactive),0 (inactive),0 (inactive),0 (inactive),0 (inactive),1 (active),0 (inactive),0 (inactive),0 (inactive),0 (inactive),0 (inactive),,,3 µM,
O=C(O)/C(Cc1ccccc1[N+](=O)[O-])=N\Nc1nc(-c2ccc(Cl)c(Cl)c2)cs1,0 (inactive),0 (inactive),0 (inactive),0 (inactive),0 (inactive),0 (inactive),0 (inactive),0 (inactive),0 (inactive),0 (inactive),1 (active),0 (inactive),0 (inactive),0 (inactive),0 (inactive),,,,
O=C(O)[C@H]1O[C@@H](Oc2cc3oc(-c4ccccc4)cc(=O)c3c(O)c2O)[C@H](O)[C@@H](O)[C@@H]1O [Baicalin],0 (inactive),0 (inactive),0 (inactive),0 (inactive),0 (inactive),0 (inactive),0 (inactive),0 (inactive),0 (inactive),1 (active),0 (inactive),0 (inactive),0 (inactive),0 (inactive),0 (inactive),,,3 µM,
CN(CCOc1ccc(NS(C)(=O)=O)cc1)CCc1ccc(NS(C)(=O)=O)cc1 [dofetilide],0 (inactive),,0 (inactive),0 (inactive),0 (inactive),,0 (inactive),0 (inactive),0 (inactive),0 (inactive),,0 (inactive),0 (inactive),0 (inactive),0 (inactive),,,,
Cc1ccc(NC(=O)c2ccc(CN3CCN(C)CC3)cc2)cc1Nc1nccc(-c2cccnc2)n1 [Imatinib mesylate],1 (active),,1 (active),1 (active),,,1 (active),1 (active),1 (active),1 (active),,1 (active),,1 (active),,,,,
NCCC(O)(P(=O)(O)O)P(=O)(O)O [pamidronate],0 (inactive),0 (inactive),0 (inactive),0 (inactive),0 (inactive),0 (inactive),0 (inactive),0 (inactive),0 (inactive),0 (inactive),0 (inactive),0 (inactive),,,,,,,
CCC1(c2ccccc2)NC(=O)N(C)C1=O (stereo unspecified) [Mephenytoin],0 (inactive),0 (inactive),0 (inactive),0 (inactive),0 (inactive),0 (inactive),0 (inactive),0 (inactive),0 (inactive),0 (inactive),0 (inactive),0 (inactive),,,,,,,
CC(C)C(=O)Nc1ncc(-c2cc(C(F)F)nn2-c2c(Cl)cccc2Cl)s1,0 (inactive),,1 (active),1 (active),0 (inactive),,0 (inactive),1 (active),1 (active),1 (active),,1 (active),1 (active),0 (inactive),0 (inactive),3 µM,3 µM,9 µM,9 µM
Cc1cnc(NC(=O)C2=C(O)c3ccccc3S(=O)(=O)N2C)s1 [meloxicam],0 (inactive),,0 (inactive),0 (inactive),0 (inactive),,0 (inactive),0 (inactive),0 (inactive),0 (inactive),,0 (inactive),0 (inactive),0 (inactive),0 (inactive),,,,
CN1C(=O)CC(c2ccccc2)C1=O (stereo unspecified) [phensuximide],0 (inactive),0 (inactive),0 (inactive),0 (inactive),0 (inactive),0 (inactive),0 (inactive),0 (inactive),0 (inactive),0 (inactive),0 (inactive),0 (inactive),,,,,,,
N#Cc1c(O)c2c(-c3ccc(-c4ccccc4O)cc3)csc2[nH]c1=O,0 (inactive),0 (inactive),0 (inactive),0 (inactive),0 (inactive),0 (inactive),0 (inactive),0 (inactive),0 (inactive),0 (inactive),0 (inactive),0 (inactive),,,,,,,
NC(=O)c1sc2c([N+](=O)[O-])cc(C(F)(F)F)cc2[n+]1[O-] [Cyclapolin 9],0 (inactive),0 (inactive),0 (inactive),0 (inactive),0 (inactive),0 (inactive),0 (inactive),0 (inactive),0 (inactive),1 (active),0 (inactive),1 (active),0 (inactive),0 (inactive),0 (inactive),,9 µM,9 µM,
CCCCCCCCCCCCc1ccc(S(=O)(=O)Nc2nncs2)cc1,0 (inactive),0 (inactive),0 (inactive),0 (inactive),0 (inactive),0 (inactive),0 (inactive),0 (inactive),0 (inactive),0 (inactive),0 (inactive),0 (inactive),,,,,,,
C=C[C@H]1CN2CC[C@H]1C[C@H]2[C@H](O)c1ccnc2ccc(OC)cc12 [Quinine dihydrochloride],0 (inactive),,0 (inactive),0 (inactive),0 (inactive),,0 (inactive),0 (inactive),0 (inactive),0 (inactive),,0 (inactive),1 (active),1 (active),0 (inactive),,,,
CN(C)CCCC1(c2ccc(F)cc2)OCc2cc(C#N)ccc21 (stereo unspecified) [citalopram],0 (inactive),0 (inactive),0 (inactive),0 (inactive),0 (inactive),0 (inactive),0 (inactive),0 (inactive),0 (inactive),1 (active),0 (inactive),0 (inactive),0 (inactive),0 (inactive),0 (inactive),,,9 µM,
CNC(=O)c1c(-c2ccc(F)cc2)oc2cc(N(CCO)S(C)(=O)=O)c(C3CC3)cc12 [nesbuvir],0 (inactive),0 (inactive),0 (inactive),0 (inactive),0 (inactive),0 (inactive),0 (inactive),0 (inactive),0 (inactive),0 (inactive),0 (inactive),0 (inactive),,,,,,,
C[C@@H](c1ncncc1F)[C@](O)(Cn1cncn1)c1ccc(F)cc1F [voriconazole],0 (inactive),0 (inactive),0 (inactive),0 (inactive),0 (inactive),0 (inactive),0 (inactive),0 (inactive),0 (inactive),0 (inactive),0 (inactive),0 (inactive),,,,,,,
Cc1ccc(C(=O)c2cc(O)c(O)c([N+](=O)[O-])c2)cc1 [tolcapone],0 (inactive),0 (inactive),0 (inactive),0 (inactive),0 (inactive),0 (inactive),0 (inactive),0 (inactive),0 (inactive),0 (inactive),0 (inactive),0 (inactive),,,,,,,
Fc1ccc(Cl)cc1-c1nc(Nc2ccncc2)c2nccnc2n1,0 (inactive),0 (inactive),0 (inactive),0 (inactive),0 (inactive),0 (inactive),0 (inactive),0 (inactive),0 (inactive),0 (inactive),1 (active),0 (inactive),0 (inactive),0 (inactive),0 (inactive),,,,
C#C[C@]1(OC(C)=O)CC[C@H]2[C@@H]3CCC4=C[C@@H](OC(C)=O)CC[C@@H]4[C@H]3CC[C@@]21C [ethynodiol diacetate],0 (inactive),0 (inactive),0 (inactive),0 (inactive),0 (inactive),0 (inactive),0 (inactive),0 (inactive),0 (inactive),0 (inactive),0 (inactive),0 (inactive),,,,,,,
C/C(=C/C(=O)Nc1ccccc1C(=O)O)c1ccc2ccccc2c1,0 (inactive),0 (inactive),0 (inactive),0 (inactive),0 (inactive),0 (inactive),0 (inactive),0 (inactive),0 (inactive),0 (inactive),0 (inactive),0 (inactive),,,,,,,
